The record followed here is PubChem BioAssay (NCI).

Compounds without any hit were thinned out: in the full panel of roughly 83,000, 20% have a hit.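 Negative percent growth values reflect cell death: -40 means 40% of the cells present at the start died, and -100 means all died.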 A number with no mark means an inactive call. Active and inactive are the calls of the source. How the source made its calls: active means growth percent below 10; inactive means the rest.

Test systems include SN12C renal; UO-31 renal; TK-10 renal; ACHN renal; CAKI-1 renal; A498 renal; CCRF-CEM leukemia; MOLT-4 leukemia.
Common to all, as to assay: NCI-60 one-dose screen, 48 h (100 = growth as untreated, 0 = no growth, -100 = all killed)
What all share (settings): 10 µM unless noted

In the case of `O=Cc1ccc2nc(C(Cl)(Cl)Cl)ccc2c1`, the growth was 104% with SN12C renal; 81.8% in the experiment with UO-31 renal; 101% with TK-10 renal; 101% in the experiment with ACHN renal; 99.7% in the experiment on CAKI-1 renal; 93.6% in the experiment with A498 renal. The growth is 91.9% in the experiment with CCRF-CEM leukemia and 98.4% with MOLT-4 leukemia.

As to `Nc1nonc1-c1nc2ccccc2n1Cc1ccc(F)cc1`, the growth in the experiment with SN12C renal is 62.4%; with UO-31 renal, 42.9%; in the experiment with TK-10 renal, 55.9%; with ACHN renal it was 68.1%; in the experiment with CAKI-1 renal, 35.9%; in the experiment with A498 renal it was 42.1%. Moreover, the growth in the experiment with CCRF-CEM leukemia was 54.2%; with MOLT-4 leukemia, 30%.

With `CCCCn1c(C)nc2cc(Nc3nc(Cl)nc4nc[nH]c34)ccc21`, the growth in the experiment on SN12C renal was 78.9%; with UO-31 renal, 64.6%; in the experiment with TK-10 renal, 73.5%; in the experiment on ACHN renal, 85.8%; in the experiment with CAKI-1 renal, 76.1%; with A498 renal it was 26%. Moreover, the growth in the experiment on CCRF-CEM leukemia is 78%; with MOLT-4 leukemia, 64%.

For `Clc1ccc(Nc2ncnc3c2sc2ncccc23)cc1`, the growth in the experiment with SN12C renal was 20.5%; with UO-31 renal, -13.8% (active); in the experiment with TK-10 renal, 59.3%; in the experiment on ACHN renal, 14.7%; with CAKI-1 renal it was 15.3%; with A498 renal, 18.7%. Also, the results for the growth with CCRF-CEM leukemia and in the experiment on MOLT-4 leukemia were 21.2% and 15%, respectively.

Turning to `COc1cccc(Cn2c(-c3nonc3NC(C)=O)nc3ccccc32)c1`, the growth with SN12C renal was 48.4%; in the experiment on UO-31 renal, 36%; in the experiment on TK-10 renal, 26.6%; in the experiment with ACHN renal it was 42.8%; in the experiment on CAKI-1 renal it was 24%; in the experiment on A498 renal it was -0.794% (active). In addition, the growth with CCRF-CEM leukemia is 41%; in the experiment on MOLT-4 leukemia, 38.7%.

In the case of `COc1ccc(OC)c(Nc2nc(-c3c(C)nc4sccn34)cs2)c1`, the growth in the experiment on SN12C renal is 90.1%; with UO-31 renal, 77.8%; with TK-10 renal, 98%; in the experiment on ACHN renal it was 79.5%; in the experiment on CAKI-1 renal, 73.7%; with A498 renal it was 30.7%. In addition, the values for the growth in the experiment with CCRF-CEM leukemia and with MOLT-4 leukemia were 38.1% and 9.57% (active), respectively.

For `CCCCn1cnc(-c2cc(-c3ccccc3)cc(C(F)(F)F)c2)n1`, the growth in the experiment on SN12C renal is 98.2%; with UO-31 renal, 87.9%; in the experiment with TK-10 renal, 102%; in the experiment on ACHN renal, 106%; in the experiment on CAKI-1 renal, 91.5%; in the experiment on A498 renal, 70.9%. Further, the values for the growth in the experiment with CCRF-CEM leukemia and in the experiment with MOLT-4 leukemia were 97.1% and 88.8%, respectively.

Take `COc1ccc(C2=Nn3c(nnc3-c3ccc(Cl)cc3N)SC2)cc1`: the growth is 99% in the experiment with SN12C renal; 83.4% in the experiment on UO-31 renal; 130% in the experiment on TK-10 renal; 97% in the experiment on ACHN renal; 92.9% with CAKI-1 renal; 118% in the experiment on A498 renal. For the same compound, the results for the growth in the experiment with CCRF-CEM leukemia and with MOLT-4 leukemia were 73.2% and 101%, respectively.

For the compound `Nc1c(C(=O)c2ccc(Br)cc2)sc2nc3c(cc12)CCCC3`, the growth was 90.7% with SN12C renal; 89.7% in the experiment with UO-31 renal; 108% in the experiment with TK-10 renal; 96.3% in the experiment on ACHN renal; 105% with CAKI-1 renal; 70.9% in the experiment on A498 renal. Also, the growth is 89.9% in the experiment with CCRF-CEM leukemia and 96.4% in the experiment on MOLT-4 leukemia.

As to `Cc1nc2ccc(Nc3nc(NCCN4CCOCC4)nc(Nc4ccc(F)cc4)n3)cc2n1Cc1ccccc1`, the growth in the experiment on SN12C renal was 61.8%; in the experiment on UO-31 renal, 37.3%; in the experiment on TK-10 renal, 60.6%; in the experiment with ACHN renal, 52.2%; in the experiment with CAKI-1 renal it was 55.6%; in the experiment with A498 renal, -13.9% (active). Besides, the values for the growth in the experiment with CCRF-CEM leukemia and in the experiment on MOLT-4 leukemia were 29.5% and 22.7%, respectively.

Regarding `COc1ccc(/C=C2\CCCC3=C2N=C2SC(C)=NN2C3c2ccc(OC)c(OC)c2)cc1OC` (stereo not given), the growth was 26.6% with SN12C renal; 36.1% in the experiment on UO-31 renal; 25.6% in the experiment with TK-10 renal; 20.7% in the experiment on ACHN renal; 26.1% in the experiment on CAKI-1 renal; 52.2% in the experiment with A498 renal. Also, the growth in the experiment on CCRF-CEM leukemia was 3.82% (active); with MOLT-4 leukemia, 27.7%.

As to `COc1ccc(Nc2ncnc3c2sc2nc(C)cc(C)c23)cc1`, the growth with SN12C renal was 99.7%; in the experiment with UO-31 renal, 91.5%; in the experiment with TK-10 renal, 115%; with ACHN renal it was 97.2%; with CAKI-1 renal it was 99.2%; in the experiment on A498 renal, 91%. The growth with CCRF-CEM leukemia is 104%; with MOLT-4 leukemia, 95.9%.

For `O=C(N=Nc1c(Cl)c(O)c2ccccc2c1O)C(=O)Nc1cccc(C(F)(F)F)c1`, the growth is 13.2% with SN12C renal; 38.7% with UO-31 renal; 116% in the experiment on TK-10 renal; 58.4% in the experiment with ACHN renal; 54.6% in the experiment on CAKI-1 renal; 84.9% in the experiment on A498 renal. Further, the figures for the growth in the experiment with CCRF-CEM leukemia and in the experiment on MOLT-4 leukemia were 6.57% (active) and 35.2%, respectively.

In the case of `CC(C)NC(=O)OCC#CCOC(=O)NC(C)C`, the growth with SN12C renal is 102%; in the experiment with UO-31 renal, 79.8%; with TK-10 renal, 99.3%; in the experiment with ACHN renal it was 108%; with CAKI-1 renal it was 91.7%; with A498 renal, 104%. For the same compound, the growth in the experiment on CCRF-CEM leukemia was 103%; in the experiment on MOLT-4 leukemia, 101%.

`Cc1ccc(C2CC(c3cccs3)=NN2c2ccc(S(N)(=O)=O)cc2)s1` (stereo not given): the growth in the experiment on SN12C renal was 98.3%; in the experiment on UO-31 renal, 75.8%; in the experiment with TK-10 renal, 94.8%; with ACHN renal, 91.9%; with CAKI-1 renal, 86.7%; with A498 renal, 89.9%. For the same compound, the growth is 80.6% in the experiment with CCRF-CEM leukemia and 89.2% in the experiment on MOLT-4 leukemia.
